# Hits are enriched below; roughly 19% of the tested compounds scored in any of these assays.
# TDP1 block: blocks human tyrosyl-DNA phosphodiesterase 1; Q9NUW8; Potency, µM (titrated, usually from 130 µM), for the others: at the top dose activity change, negative = inhibition, actives largely listed as inhibitors; 350,000 compounds, 0.28% hits; recombinant TDP1, AlphaScreen DNA substrate cleavage; also: potency is read from the fitted curve at half-maximal effect; nearly all actives have a fitted effect of over 40% in size
#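 Tdp1 1 nM final; 15 min RT w/ cpd; substrate 15 nM, 5 min; beads 10 ug/ml, 10 min; AlphaScreen read. Neg ctrl: no enzyme.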
# ELG1 repair inh: blocks ELG1-dependent DNA repair in HEK293T cells. HEK293T ELG1-luciferase reporter, luminescence, 16 h; DNA damage induced by 5-fluorouridine. Potency, µM (highest dose often 46.1 µM), inactives show top-dose activity change, negative = inhibition, actives largely listed as inhibitors. 330,000 compounds, 2.3% hits. AID 504467; also: potency is read from the fitted curve at half-maximal effect; nearly all actives have a fitted effect of over 55% in size
#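 In this reporter screen, reduction of luminescence relative to DMSO vehicle indicated activity. Compounds and 5-fluorouridine were added together to 2,000 cells per well, incubated for 16 hr at 37 °C, then developed with ONE-Glo.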
# TDP1 cell CPT: growth inhibition of DT40 Tdp1-/-;hTDP1 cells with camptothecin (screen for TDP1 inhibitors) | chicken DT40 Tdp1-/-;hTDP1 cells + 20 nM CPT, ATP luminescence, 48 h | Potency, µM (series often up to 46.2 µM), without a hit: top-dose activity change, negative = growth inhibition, actives largely listed as inhibitors | 420,000 compounds, 12% hits; also: potency is read from the fitted curve at half-maximal effect; nearly all actives have a fitted effect of over 55% in size
#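 Chicken DT40 Tdp1-/- cells complemented with human TDP1, 400 cells/well, exposed to compounds plus 20 nM camptothecin for at least 48 h at 37 C; viability read as ATP content by CellTiter-Glo luminescence.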
# Giardia killer: Giardia lamblia killing. Giardia lamblia trophozoite viability. activity change, % at 7.66 µM, hits read low. 340,000 compounds, 0.15% hits; in the data active = activity change below about -80%; inconclusive = between about -30% and that limit;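 also: parasites exposed to compound for two days anaerobically before the ATP read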
#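 Luminescent ATP signal served as the viability read-out, measured 15-30 min after adding ATP detection reagent to trophozoites that had been incubated with compounds for 48 hrs at 37 deg C anaerobically at 100 cells/well.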
# TDP1 cell noCPT: qHTS for Inhibitors of human tyrosyl-DNA phosphodiesterase 1 (TDP1): qHTS in cells in absence of CPT | DT40 Tdp1-/- hTDP1 cells, no CPT, ATP luminescence, 48 h | Potency, µM (highest dose often 46.2 µM), inactives show top-dose activity change, negative = growth inhibition, usual class: inhibitors | 420,000 compounds, 15% hits | AID 686978, 2013; also: potency is read from the fitted curve at half-maximal effect; nearly all actives have a fitted effect of over 55% in size
#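 Seeded 400 DT40-hTDP1 cells/well (vehicle DMSO, no 20 nM CPT); pinned compounds; ≥48 hr at 37 °C; CellTiter-Glo luminescence as viability measure.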
# IL1B secr inh: blocks inflammasome-driven IL-1 beta release. THP-1 LPS/ATP IL-1B secretion, AlphaLISA, 16 h; active compounds read low. activity change, % at 57.5 µM. AID 743279. 360,000 compounds, 4.7% hits; in the data active = activity change below about -50%; inconclusive = mostly about -30% to -49%
#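 Secreted IL-1B measured by AlphaLISA bead assay after 16 h compound exposure of THP-1 cells; compounds (final up to 57.5 uM) added 1 h before LPS (250 ng/mL) and ATP (1.25 mM) stimulation; lower signal means less secretion.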
# ELG1 FLuc counter: luciferase inhibition in cell-free luciferin readout for ELG1 hits. cell-free firefly luciferase luminescence counter-screen, ViewLux. Potency, µM (doses to about 46.1 µM), inactives show at the top dose activity change, negative = inhibition, most hits filed as inhibitors. 350 compounds, 3% hits. shares compounds with ELG1 repair inh; also: potency is read from the fitted curve at half-maximal effect
# ELG1 Luc conf: human ELG1 repair inhibition, luciferase-tagged ELG1 confirmation; 670 compounds, 68% hits; Potency, µM (top dose mostly 46.1 µM), without a hit: at the highest dose activity change, negative = inhibition, actives largely listed as inhibitors; HEK293T ELG1-luciferase levels, luminescence; cells co-treated with 5-fluorouridine; shares compounds with ELG1 repair inh; also: potency is read from the fitted curve at half-maximal effect; nearly all actives have a fitted effect of over 55% in size
# ELG1-Luc MMS: confirmation of human ELG1 repair inhibitors, MMS stimulated. shares compounds with ELG1 repair inh. AID 624249. HEK293T luciferase-tagged ELG1 level, MMS stimulated. 670 compounds, 53% hits. Potency, µM (series often up to 46.1 µM), inactives show top-dose activity change, negative = inhibition, most hits filed as inhibitors; also: potency is read from the fitted curve at half-maximal effect; nearly all actives have a fitted effect of over 60% in size
# ELG1 5-FU: confirmation of ELG1 repair inhibitors: viability with 5FU | shares compounds with ELG1 repair inh | cell viability with 5-FU, ELG1-dependent repair | Potency, µM (highest dose often 46.1 µM), for inactives: top-dose activity change, negative = viability loss, hits mostly cytotoxic | 670 tested, under 10 active | AID 624250;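 also: ELG1-luc HEK293T cells cotreated with 5-fluorouridine at 10 µM final; potency is read from the fitted curve at half-maximal effect; viability measured 16 h after compound addition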
# ELG1 MMS viab: confirmation of ELG1 repair inhibitors: viability with MMS; Cell viability with MMS, ELG1-dependent DNA repair; 670 compounds, 33% hits; Potency, µM (top dose mostly 46.1 µM), for the others: at the highest dose activity change, negative = viability loss, usual class: cytotoxic; shares compounds with ELG1 repair inh;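 also: ELG1-luc HEK293T cells co-treated with 10 µM MMS; potency is read from the fitted curve at half-maximal effect; viability read 16 h after compound addition; nearly all actives have a fitted effect of over 60% in size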
# Cell viab unstim: counter-screen for ELG1 repair inhibitors: unstimulated cell viability; shares compounds with ELG1 repair inh; Potency, µM (top dose mostly 45.9 µM), for the others: at the top dose activity change, negative = loss of viability, usual class: cytotoxic; cell viability counter-screen, unstimulated, luminescence; 900 compounds, 8% hits;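 also: potency is read from the fitted curve at half-maximal effect; compound exposure lasted 16 hours before reading; nearly all actives have a fitted effect of over 55% in size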
# FLuc biochem: inhibits purified firefly luciferase, counter-screen for ELG1 hits; shares compounds with ELG1 repair inh; purified firefly luciferase, luminescence counter-screen; Potency, µM (doses to about 57.5 µM), for the others: at the highest dose activity, negative = inhibition, hits mostly inhibitors; 350 compounds, 10% hits; AID 624253; also: potency is read from the fitted curve at half-maximal effect
# Active calls of the source: *; u = inconclusive; x = no result shown; [ ] = dose if it differs, or a comment. Unless noted, calls follow the shape of the dose curve; as a rule, active = well fitted curve in the direction sought with a large enough effect; inconclusive = small, poorly fitted or top-dose-only effect, or another doubt; inactive = no such curve, though single readings can be large; an effect the other way counts as inactive or inconclusive. % is scaled to controls: 0 for no effect and ±100 for the full control effect.
SMILES,TDP1 block,ELG1 repair inh,TDP1 cell CPT,Giardia killer,TDP1 cell noCPT,IL1B secr inh,ELG1 Luc conf,ELG1-Luc MMS,ELG1 5-FU,ELG1 MMS viab,Cell viab unstim,others
COc1ccc(OCCN2CCN(C(=O)c3ccc(OC)cc3)CC2)cc1,x,3.26µM*,-3.9%,0.7,-23.5%,9.0,u,7.05µM*,-3.6%,7.91µM*,-22.1%,
COc1cc(/C=C(\C#N)C(=O)Nc2cccc(C(=O)O)c2)ccc1OCc1ccc(Cl)cc1,0.0%[0.0935 µM],u,-0.3%,-3.5,u,-9.1,x,x,x,x,11.0%,ELG1 FLuc counter=51.3%;FLuc biochem=16.4µM*
CCOc1ccccc1NC(=O)COC(=O)c1c[nH]c2ccccc12,0.4%,-13.1%,u,-3.9,u,18.4,x,x,x,x,x,
CSc1ccc(C(=O)c2[nH]c(=O)[nH]c2C)cc1,10.4%[56.1 µM],u,-10.2%,-15.2,-6.9%,-0.2,x,x,x,x,u,ELG1 FLuc counter=171.1%;FLuc biochem=u
Oc1ccccc1-c1cc(-c2ccccc2)n[nH]1,-1.1%,u,u,-10.5,u,12.6,x,x,x,x,-1.9%,
CCCC(=O)Oc1ccc2[nH]c(C(=O)c3cc4ccccc4[nH]3)cc2c1,x,x,u,x,u,x,x,x,x,x,2.6%,
CCOCCOC(=O)c1[nH]c2c(c1C)C(=O)CC(c1cc(OC)c(OC)c(OC)c1)C2 (stereo not given),x,4.11µM*,10.3µM*,-2.6,9.2µM*,1.4,9.96µM*,6.28µM*,-5.2%,u,u,
O=c1[nH]c(=O)n([C@@H]2O[C@H](CO)[C@@H](O)[C@H]2O)cc1F,-2.7%[56.1 µM],x,0.106µM*,x,0.0596µM*,x,x,x,x,x,u,
O=C(CSc1nnc(-c2ccc(O)cc2)o1)Nc1ccccc1,0.9%,u,6.0%,21.6,-19.8%,-2.8,x,x,x,x,u,ELG1 FLuc counter=208.9%;FLuc biochem=u
Cc1c(N=C2NC(=O)/C(=C/c3ccc(O)cc3)S2)c(=O)n(-c2ccccc2)n1C,2.7%,12.3%,-17.9%,-11.7,u,-18.0,x,x,x,x,x,
Cc1ccc(C(=O)Nc2cccc3[nH]c(C(F)(F)F)nc23)cc1,x,u,u,11.1,u,-12.2,15.8µM*,7.91µM*,-10.9%,8.88µM*,u,
Cc1cc(C)c(C)c(OCC(=O)Nc2ccc(S(=O)(=O)Nc3nc(C)cc(C)n3)cc2)c1,x,x,-3.5%,x,-0.1%,x,x,x,x,x,x,
COc1cccc(NS(=O)(=O)c2ccc3c(c2)CCN3C(C)=O)c1,x,2.06µM*,7.31µM*,6.5,7.31µM*,15.3,u,6.28µM*,-5.7%,4.45µM*,u,
CC1(C)Cc2c(C#N)c(SCCOc3ccccc3)nc(N3CCOCC3)c2CO1,6.8%,2.51µM*,u,1.3,u,58.3,3.53µM*,u,u,-9.4%,u,
CCOc1ccccc1NC(=O)Cn1c(=O)n(-c2ccc(C)c(C)c2)c(=O)c2c(C)c(C(=O)N(C)C)sc21,6.4%,x,-22.8%,x,-25.4%,x,x,x,x,x,x,
Cc1cc(C(=O)NNc2ccc(F)cc2F)no1,x,4.11µM*,-1.4%,-3.1,-17.7%,-9.5,20.0%,28.0%,-9.4%,-5.3%,-11.1%,
COc1ccc(OCC(=O)N/N=C/c2cccc3cccnc23)cc1,x,x,u,9.3,u,128.2,x,x,x,x,x,
CCOC(=O)c1sc(-c2ccc(OC)cc2)cc1N,-2.3%,u,u,19.0,-21.8%,u,x,x,x,x,x,
CCOc1ccc(NC(=O)N2CCN(c3nc4ccccc4s3)CC2)cc1,-1.0%,-14.8%,-27.8%,-0.7,u,-5.1,x,x,x,x,x,
CC(C)C(=O)N1CCC2(CC1)Oc1ccc(Cl)cc1C(=O)C21CC(c2ccc(Cl)cc2)=NO1 (stereo not given),2.4%,2.59µM*,u,-19.9,-19.0%,-18.0,9.96µM*,-14.8%,u,-6.2%,u,
CCCCc1ccc(NC(=O)c2ccc(N(C)S(C)(=O)=O)cc2)cc1,5.6%,1.46µM*,-19.9%,-1.0,-41.3%,34.1,u,0.445µM*,-9.9%,0.628µM*,u,
Cc1cc(/C=C(\C#N)C(=O)NCc2ccccc2)cc(C)c1O,x,-1.8%,-7.9%,31.7,-19.5%,-6.5,x,x,x,x,x,
CCOC(=O)N1CCN(C(=O)c2ccc3nc(N4CCCCC4)sc3c2)CC1,3.2%,14.0%,-21.5%,-19.7,u,-17.0,x,x,x,x,x,
COc1ccc(-c2nc3c(c(SCC(=O)N4CCOCC4)n2)Cc2c(CO)cnc(C)c2O3)cc1,7.6%,1.3µM*,14.6µM*,10.3,10.3µM*,u,3.54µM*,u,5.5%,-1.9%,-15.9%,ELG1 FLuc counter=20.1%;FLuc biochem=0.1%
CN(C)c1ccc(C(=O)OCC(=O)c2ccc[nH]2)cc1,-23.3%,u,-3.4%,-0.2,-1.2%,-25.2,x,x,x,x,-11.1%,
OCCN1CCN(c2ncnc3ccc(Br)cc23)CC1,6.1%,2.06µM*,-89.4%,20.9,4.11µM*,-23.6,u,u,-2.3%,4.9%,4.1%,
Cc1ccc(S(=O)(=O)N2CCOCC2)cc1C(=O)OCc1nnc(-c2ccccc2)o1,-2.8%,-2.2%,u,6.1,u,29.8,x,x,x,x,x,
